Test results as given in PubChem BioAssay AID371 (SRMLSC, 2006).
Screen size: about 3,300 compounds; about 280 (8.5%) were called active.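 The calls were made as follows: active = mean growth inhibition over the two runs of 50% or more; inactive = mean growth inhibition under 50%.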 The full list was thinned out, with actives kept by preference.

Test: A549 NSCLC cell proliferation inhibitors – ATP luminescence, human non-small cell lung line, primary screen (AID 371);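 also: compound exposure lasted 72 h before the ATP read; 0% = untreated cell signal and 100% = no luminescence left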
Settings: at 10 µM, stronger effect = higher value

Growth inhibition, inactive:
COc1ccc(C(=O)Cn2c(N3CCCCC3)nc3c2c(=O)n(C)c(=O)n3C)cc1OC 8.72%
CN1Cc2c(N3CCOCC3)nc(SCc3ccccc3)c(C#N)c2CC1(C)C 45.5%
O=C(c1ccc(F)cc1)C1CCN(CCn2c(=O)[nH]c3ccccc3c2=O)CC1 8.97%
COc1ccc2c(C)nc(Nc3nc(C)cc(C)n3)nc2c1 2.87%
CCc1nc(N2CCN(C(=O)c3ccccc3)CC2)c(C#N)c2c1COC(C)(C)C2 36.6%
Cc1ccc(S(=O)(=O)/C(C#N)=C/c2c(N3CCN(C)CC3)nc3c(C)cccn3c2=O)cc1 -1.01%
CCOC(=O)CSc1nc(N)c2c3c(sc2n1)CCCC3 -5.16%
COCCCn1cnc2c(c1=O)c1nc3ccccc3nc1n2CCc1ccccc1 26.2%
Cc1nn(C)cc1C1C2=C(CC(C)(C)CC2=O)OC2=C1C(=O)CC(C)(C)C2 1.38%
Cn1c(=O)[nH]c(=O)c2c1nc(Br)n2CCSc1ncccn1 4.37%
CC(C)OCCCNc1ncnc2c1cnn2-c1ccccc1 35.1%
Cc1nc(-c2coc3cc(OCC(=O)O)ccc3c2=O)cs1 13.4%
c1ccc2c(c1)[nH]c1c(N3CCSCC3)ncnc12 33.6%
CCC(=O)c1ccc(O)cc1 4.76%
CCOC(=O)c1[nH]c2ccc(OC)cc2c1NC(=O)CCN1CCCC(C)C1 (centres undefined) 6.76%
N#Cc1nc(COc2ccccc2F)oc1NCCCn1ccnc1 5.01%
c1ccc2[nH]c(-c3cscn3)nc2c1 5.76%
Oc1c(C=NCc2ccncc2)sc2ccccc12 3.71%
Cc1ccc2cc(CNC(C)(C)C)c(=O)[nH]c2c1 -14.5%
CCCOc1ccccc1C(=O)NCCCC(=O)O -12.4%
Cn1c(=O)c2c3c(sc2n2c(SCc4ccccc4)nnc12)CCCC3 8.25%
N#CC(C(=O)Nc1ccc(Cl)c(Cl)c1)=C1Nc2ccccc2N1 38.8%
O=C(CSc1nc2ccccc2c(=O)n1CC1CCCCC1)N1CCOCC1 19.6%
CCCCC(=O)C1CCN(Cc2ccccc2)CC1 -7.27%
Cc1c(NC(=O)C(CC(=O)O)NCc2ccco2)c(=O)n(-c2ccccc2)n1C (centres undefined) 5.55%
C=C(C)CSC1=C(C#N)C(c2ccsc2)CC(=O)N1 (centres undefined) 11.7%
CC(C)C1Cc2c(sc3c2c(=O)n(Cc2ccccc2)c2nncn32)CO1 (centres undefined) 25.2%
CCC1=Nc2ccccc2NC2=C1C(=O)CCC2 1%
CCCCOc1ccc(C(=O)Nn2cnnc2)cc1 -2.48%
Cc1ccc2[nH]c3c(NCCN4CCOCC4)ncnc3c2c1 18%
CCCCCCn1c(SCCN2CCOCC2)nc2c1c(=O)[nH]c(=O)n2C 7.31%
COC(=O)CSC1=C(C#N)C(=O)NC2(CCCCC2)S1 7.6%
CC(C)(C)c1cc(-c2ccco2)c(C#N)c(SCC#N)n1 5.39%
CCc1nc2n[nH]c(N)c2c2c1CSC(C)(C)C2 12.5%
N#CCCn1cnc2c(=S)nc[nH]c21 5.6%
CCOC(=O)C1=C(C)N=C2SC(C)C(=O)N2C1c1cccc(F)c1 (centres undefined) -4.33%
COc1ccccc1N1CCN(C(=O)c2c(C)cc(=O)oc2C)CC1 -0.18%
O=C(Nc1ccccn1)NC(C(F)(F)F)C(F)(F)F 0.87%
CC1CC(C(F)(F)F)n2ncnc2N1 (centres undefined) 2.4%
O=C(OCCN1CCOCC1)c1ccc2c(c1)OCCO2 -1.1%
COc1ccccc1C1/C(=C(/O)c2ccc(C)cc2)C(=O)C(=O)N1CCN1CCOCC1 (centres undefined) 2.55%
O=C(Oc1oc(-c2ccco2)nc1C=Nc1ccccc1)c1ccco1 35.2%
COc1ccccc1C(=O)NCC(=O)n1nc(C)cc1C 4.23%
CCN(CC)c1ncc(C)c(=O)[nH]1 -0.05%
COc1cccc(C(=O)N2CCN(Cc3ccccn3)CC2)c1OC -2.78%
Cc1ccc(S(=O)(=O)N(CC(O)CN(C)C)c2ccccc2)cc1 (centres undefined) 5.21%
CCN(CC)CCN1C(=O)c2ccccc2NC1c1cc(OC)c(OC)c(OC)c1 (centres undefined) 0.59%
COCCNc1nc2c(c(=O)n(Cc3ccc(OC)cc3)c(=O)n2C)n1C 12.2%
CC(Sc1ccc2ccccc2n1)C(=O)O (centres undefined) -2.6%
COc1ccc(/C(O)=C2\C(=O)C(=O)N(c3cc(C)on3)C2c2ccccc2OC)cc1C (centres undefined) 7.8%
CSC(=Nc1ccccc1)C1=C(O)COC1=O 3.6%
CCOc1ccc(-c2nnc3sc(-c4ccccc4OC)nn23)cc1 -2.6%
CCN(CC)CCN1C(=O)C(=O)/C(=C(/O)c2ccc(F)cc2)C1c1ccncc1 (centres undefined) -7.83%
COc1ccccc1Nc1ncnc2c1cnn2-c1cccc(C)c1 6.73%
CCOC(=O)c1n[nH]c2ccccc12 -3.73%
CN(CCNC(=O)c1ccc(/C=N/O)nc1)Cc1ccccc1 -0.01%
CCCCOC(=O)CSC1=C(C#N)C(c2ccccc2OC)C(C#N)C(=O)N1 (centres undefined) 6.07%
O/N=C/c1ccc(OCC(O)COc2ccc(/C=N/O)cc2)cc1 -5.19%
CC1(C)CC(=O)C2=C(C1)OC(N)=C(C#N)C2C1C=CCCC1 (centres undefined) 5.77%
COC(=O)c1ccc(N2C(=O)CC(N3CCN(C(=O)c4ccco4)CC3)C2=O)cc1 (centres undefined) -5.76%
COC(=O)C(NC(=O)c1ccccc1)(Nc1nc(C)cs1)C(F)(F)F (centres undefined) 4.51%
COc1cc(C2C(C#N)=C(N)Oc3cc(C)n(CCN4CCOCC4)c(=O)c32)cc(OC)c1OC (centres undefined) 3.04%
CN1CCN(CCC(=O)N2c3ccccc3Sc3ccc(Cl)cc32)CC1 13.4%
COC(=O)c1ccc(Cn2nnc3c(sc4nc(N5CCOCC5)c5c(c43)CCCC5)c2=O)o1 3.34%
Cc1cc(NCCNC2=CC(=O)CCC2)nc2ccccc12 3.87%
O=C(Oc1oc(-c2ccco2)nc1C=Nc1ccccc1)c1ccoc1 34.4%
COCCCNC(=O)c1c(N)n(/N=C/c2cccs2)c2nc3ccccc3nc12 17%
Cc1[nH]c2ccc(F)cc2c(=O)c1SC(F)(F)C(F)C(F)(F)F (centres undefined) 35.6%
Oc1ccccc1-c1nc(NCc2ccco2)c2ccccc2n1 31.9%
CN(C)/C=C1\N=C(c2ccc(Cl)cc2Cl)OC1=O 19.7%
CCn1cc(C(=O)NCCCN(C)C)c(=O)c2cc(F)c(N3CCN(C)CC3)cc21 8.61%
CCOc1cccc(-c2nnc3sc(-c4cccs4)nn23)c1 2.48%
COc1ccc(C(CC(=O)N2CCOCC2)C(C)C)cc1 (centres undefined) -4.83%
Cc1nc(-c2c(-c3ccc(O)cc3O)noc2C(F)(F)F)cs1 41.5%
COc1cccc(N2CCN(C(=O)c3ccc(=O)oc3)CC2C)c1 (centres undefined) -1.33%
Nc1cccc(C(=O)O)c1 4.57%

Growth inhibition, active:
CCOc1cccc(-c2nnc3sc(-c4cc(OC)c(OC)c(OC)c4)nn23)c1 53.3%
CCOC(=O)N1CCC(=C2c3ccc(Cl)cc3CCc3cccnc32)CC1 65.8%
CCN(CC)c1ccc(C2Nc3cccc4cccc(c34)N2)c(O)c1 77.5%
CCOc1ccc(C2=Nn3c(nnc3-c3ccccc3OC)SC2)cc1 66%
Oc1c(I)cc(Cl)c2cccnc12 68.5%
CC1(C)Cc2c(C#N)c(N3CCN(C(=O)c4ccco4)CC3)nc(-c3ccco3)c2CS1 50.1%
CCC(=O)Nc1nc2ccccc2n1Cc1ccccc1C 64.4%
CCc1nc(N)nc(N)c1-c1ccc(Cl)cc1 79.6%
CNCCCC1c2ccccc2C=Cc2ccccc21 60%
CCOc1cccc(-c2nnc3sc(C4CCCCC4)nn23)c1 79%
O=C(Nc1nc(NC(=O)c2ccco2)n(-c2ccccc2)n1)c1ccccc1 82.7%
CCn1cc(C(=O)NCCc2ccccc2)c(=O)c2cc(F)c(N3CCN(C)CC3)cc21 89.8%
CO[C@H]1C[C@@H]2CC[C@@H](C)[C@@](O)(O2)C(=O)C(=O)N2CCCC[C@H]2C(=O)O[C@H]([C@H](C)C[C@@H]2CC[C@@H](O)[C@H](OC)C2)CC(=O)[C@H](C)C=C(C)[C@@H](O)[C@@H](OC)C(=O)[C@H](C)C[C@H](C)C=CC=CC=C1C 65.2%
O=c1c2ccccc2[nH]c(=S)n1CCN1CCC(=C(c2ccc(F)cc2)c2ccc(F)cc2)CC1 69.1%
CN(C)CCCN1c2ccccc2CCc2ccc(Cl)cc21 85.6%
COc1ccc(C2=Nn3c(nnc3-c3ccccn3)SC2)cc1 50.1%
C=CCc1cccc(CNc2nc3ccccc3n2C(C)C)c1O 74.7%
Cc1cccn2c(=O)c3cc(C(N)=S)c(=N)n(CCCOC(C)C)c3nc12 51.3%
